The values below come from PubChem BioAssay (NCATS).

SMILES strings stand for the structures. Records with an inconclusive call do not appear. Entries that show only a call come without a potency. Calls of active or inactive are those of the source. The call rests on the fitted dose curve; in most records, active means well fitted cell-killing curve with a large enough effect; inconclusive means small, poorly fitted or top-dose-only effect; inactive means flat fitted curve, though single readings scatter.
Potency means the concentration at half of the fitted maximal effect.

The nature of the experiment: Cell Viability - LYMP2-018 (AID 985).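 Further: compound exposure lasted 24 hr at 37 °C; nearly all actives have a fitted effect of over 50% in size.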 The note with it: LYMP2-018 lymphoblastoid cells, viability (qHTS); series mostly up to 92.2 µM. The source says: NIH Chemical Genomics Center [NCGC]
NIH Molecular Libraries Screening Centers Network [MLSCN]
National Institutes of Environmental Health Sciences [NIEHS]
National Toxicology Program [NTP]
We have developed a 1536-well cell-based assay for quantitative high throughput screening (qHTS) against a number of cell lines to determine in vitro cytotoxicity of small molecules. This particular assay uses a human lymphoblastoid cell line (LYMP2-018) purchased from Coriell Institute for Medical Research.
NCGC Assay Protocol Summary:
The CellTiter-Glo luminescent cell viability assay (Promega) is a homogeneous method to measure the number of viable cells in culture. The end point readout of this assay is based on quantitation of intracellular ATP, an indicator of metabolic activity, using the luciferase reaction. Luciferase catalyzes the oxidation of beetle Luciferin to oxyluciferin and light in the presence of ATP. The luminescent signal is proportional to amount of ATP present.
Using the CellTiter-Glo luminescent cell viability assay, the amount of cellular ATP was measured in the lymphoblastoid cell line with complete culture medium following compound treatment for 24 hours. The assay was performed in opaque white Kalypsys 1536-well plates. In the screen, tetraoctylammonium bromide was used as positive control. Library compounds were measured for their ability to cause acute toxicity in the cell line, as reflected by a decrease in intracellular ATP levels, in a concentration-dependent manner. […] AC50 values were determined from concentration-response data modeled with the standard Hill equation.
qHTS protocol for CellTiter Glo lymphoblastoid cellular assay
[Step] [Parameter] [Value] [Description]
1. Reagent; 5 uL; 2500 lymphoblastoid cells/well
2. Time; 5 hr; 37 C incubation
4. Controls; 23 nL; Tetraoctylammonium bromide 6.4pM to 92 uM
5. Time; 24 hr; 37 C incubation
6. Reagent; 5 uL; CellTiter Glo reagent
7. Time; 30 min; Room Temperature
8. Detection; Luminescence; Viewlux plate reader
Keywords: cell viability, cytotoxicity, lymphoblastoid cell line, luminescence, NTPHTS, NTPHTS_NCGC, NIEHS, DSSTox, MLSMR, MLSCN, NIH Roadmap, qHTS, NCGC
For the compound `CC(=O)CCC(C)=O`, the Potency result was “inactive”.
As to `CCC/C=N/O`, the Potency result was “inactive”.
`OCCBr`: the Potency entry is “inactive”.
Then `CCOP(=O)(OCC)OCC`, with “inactive”; and `N#CCc1ccccc1`, with “inactive”.
Take `O=[N+]([O-])c1ccccc1O`: the Potency entry is “inactive”.
Then `N#C/C=C/C#N`, with 31.6 µM (active); and `Cc1ccc(N)cc1N`, with “inactive”.
As for `Cc1cccc(C)c1N`, the Potency entry was “inactive”.
`N#CC(Cl)(Cl)Cl`: the Potency entry is “inactive”.
With `CC(C)(Cl)[N+](=O)[O-]`, the Potency entry is “inactive”.
Take `BrCCc1ccccc1`: the Potency entry was “inactive”.
For the compound `Clc1cc(Cl)c(Cl)c(Cl)c1`, the Potency entry is “inactive”.
`O=C(O)C(Cl)(Cl)Br`: the Potency result is “inactive”.
Regarding `Nc1cc(Cl)cc(C(=O)O)c1Cl`, the Potency result is “inactive”.
For the compound `Cc1ccc(N)cc1C`, the Potency entry is “inactive”.
The same measure for `O=Cc1ccc(Cl)cc1Cl`: “inactive”.
For the compound `ClC=CCl`, the Potency result is “inactive”.
`O=C(Cl)c1ccccc1F`: the Potency entry is “inactive”.
With `Nc1ccccc1-c1ccccc1`, the Potency result is “inactive”.
The same measure for `CC(C)(C)c1ccccc1O`: “inactive”; for `Nc1cccc2ccccc12`: “inactive”; for `CCCCCc1cc(O)cc(O)c1`: “inactive”.
The same measure for `C1CC2OC2CC1C1CO1` (stereo not given): “inactive”.
Turning to `CCC[N+](=O)[O-]`, the Potency entry is “inactive”.
Then `OCCOCCO`, with “inactive”; and `CN(C)C(=O)Cl`, with “inactive”.
Then `Cc1ccc([N+](=O)[O-])cc1`, with “inactive”; and `CC(C)CC(C)N` (stereo not given), with “inactive”.
Take `Oc1ccc(Cl)c(Cl)c1Cl`: the Potency result is “inactive”.
Then `CCCCCC[N+](=O)[O-]`, with “inactive”; and `Brc1ccc(Oc2ccc(Br)cc2Br)c(Br)c1`, with “inactive”; and `O=[N+]([O-])c1ccc(Cl)cc1`, with “inactive”.
`Nc1ccc(-c2ccc(N)c(Cl)c2)cc1Cl`: the Potency result was “inactive”.
Regarding `CCCCOC(=O)c1ccccc1N`, the Potency result is “inactive”.
`CC(=O)[O-].CC(=O)[O-].CC(=O)[O-].[Cr+3]`: the Potency result is “inactive”.
Consider `CCSC(=O)N1CCCCCC1`, for which the Potency entry is “inactive”.
With `CCOC(=O)C1OC1(C)c1ccccc1` (stereo not given), the Potency result was “inactive”.
Regarding `Clc1cccc(Cl)c1`, the Potency result was “inactive”.
In the case of `O=C(O)C(Br)Br`, the Potency result was “inactive”.
